Rows were chosen to be rich in hits. Some 3.7% of all compounds tested hit in one or more screens of this group.
A549 tox – kills or reduces viability of A549 cells in Nrf2 counter-screen. 390,000 compounds, 0.16% hits. Potency, µM (doses to about 46 µM), for the others: at the top dose activity change, negative = cytotoxicity, most hits filed as inhibitors. A549 ARE-Fluc cells, CellTiter-Fluor viability, 18-24 h. AID 504648; also: % is scaled to controls: 0 for no effect and ±100 for the full control effect
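A549 ARE-Fluc cells in 5% FBS OPTI-MEM, 5000 cells/well, rested 2 h then exposed to compounds in concentration-response for 18-24 h at 37 °C. Viability by CellTiter-Fluor fluorescence (Ex 405/Em 525) after 30 min; luciferase luminescence (BugLite, 15 min, RT) read afterwards.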
Nrf2 activator – activators of Nrf2 (ARE) signaling; AREc32 ARE-luciferase reporter (MCF7-derived line), luminescence, 24 h; Potency, µM (series often up to 46.1 µM), without a hit: at the highest dose activation, actives largely listed as activators; 410,000 compounds, 0.31% hits; AID 624171; also: % of control where 0% means no effect; nearly all actives have a fitted effect of over 65% in size
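ARE activation measured as luciferase luminescence (Steady-Glo, 30 min RT) in AREc32_Fluc cells after 24 hr compound exposure at 37 deg C, 5% CO2; cells seeded overnight at 1000/well in OPTI-MEM, 5% FBS.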
Nrf2 block – Nrf2 pathway inhibition | 360,000 compounds, 2.1% hits | Potency, µM (series often up to 46 µM), for inactives: at the top dose activity change, negative = inhibition, hits mostly inhibitors | A549 ARE-Fluc reporter, luciferase luminescence, 18-24 h; also: % is scaled to controls: 0 for no effect and ±100 for the full control effect; nearly all actives have a fitted effect of over 60% in size
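Quantitative HTS in A549 cells stably bearing an antioxidant response element-firefly luciferase construct. Inhibition of Nrf2-driven transcription was scored by luminescence after 18-24 h of compound exposure at 37 °C.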
ELG1 repair inh – inhibitors of ELG1-dependent DNA repair in HEK293T cells. HEK293T ELG1-luciferase reporter, luminescence, 16 h; DNA damage induced by 5-fluorouridine. Potency, µM (titrated, usually from 46.1 µM), inactives show at the top dose activity change, negative = inhibition, usual class: inhibitors. 330,000 compounds, 2.3% hits. AID 504467; also: % is scaled to controls: 0 for no effect and ±100 for the full control effect; nearly all actives have a fitted effect of over 55% in size
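HEK293T cells expressing luciferase-tagged ELG1 (2,000/well) received 5-Fluorouridine plus compound or DMSO for 16 hr at 37 °C. Luciferase was read by ONE-Glo luminescence after 30 min at room temperature.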
The depositor's hits bear a star; ? = inconclusive; nt = no result shown; [ ] = dose if it differs, or a comment. Calls follow the shape of the dose curve; as a rule, active = well fitted curve in the direction sought with a large enough effect; inconclusive = small, poorly fitted or top-dose-only effect, or another doubt; inactive = no such curve, though single readings can be large; an effect the other way counts as inactive or inconclusive. Potency is read from the fitted curve at half-maximal effect.

SMILES	A549 tox	Nrf2 activator	Nrf2 block	ELG1 repair inh
Cc1nn(-c2ccccc2)c(Cl)c1C(=O)OCC(=O)N(C)c1c(N)n(Cc2ccccc2)c(=O)[nH]c1=O	3%	3%	18%	1%
COc1cc(F)c(S(=O)(=O)N2CCCN(S(=O)(=O)c3ccc4c(c3)OCCO4)CC2)c(F)c1	-18%	nt	?	nt
CC(C)C(NC(=O)CCNC(=O)c1ccc([N+](=O)[O-])cc1)c1nc2ccccc2[nH]1 (configuration not stated)	1%	0%	-1%	2%
Cc1ccccc1CCNCc1c(C(=O)O)c(C)n(Cc2c(F)cccc2Cl)c1C	4%	-1%	24%	nt
CC(C)C(NS(=O)(=O)c1c(Cl)cccc1Cl)C(=O)OCC(=O)c1c[nH]c2ccccc12 (configuration not stated)	?	0%[9.22 µM]	23µM*	?
CCCCCCn1cc(CN2CC(N(C)CCC)CS2(=O)=O)nn1 (configuration not stated)	nt	-1%	nt	nt
O=C(Nc1cccc(C(F)(F)F)c1)c1csc(-c2ccncc2)n1	20%	2%	?	?
O=S(=O)(Nc1ccc2c(c1)nc1n2CCN(Cc2ccccc2)C1)c1ccc(Cl)cc1	?	-1%	13µM*	?
COc1ccc(N2N=NN(C(C)C)C2=C(Cl)c2nnnn2-c2ccc(OC)cc2)cc1	-3%	16µM*	24%	nt
CCOc1ccccc1C1NC(=O)NC(C)=C1C(=O)OC1CCCC1C (configuration not stated)	-9%	0%	-26%	-23%
O=C(CN1C(=O)NC(Cc2c[nH]c3ccccc23)C1=O)Nc1cccc(S(=O)(=O)N2CCCC2)c1 (configuration not stated)	0%	-1%	-13%	-2%
Cc1cccc(Cn2c(=O)n3nc(-c4ccccc4)nc3c3ccccc32)c1	-6%	0%	15µM*	nt
Cc1nc(SCc2nc3ccccc3[nH]2)c2oc3ccccc3c2n1	-24%	4%	?	18µM*
COCc1nn2c(=O)cc(N3CCNCC3)nc2s1	7%	nt	5%	nt
CC(=O)N1CCSc2ccc(S(=O)(=O)NCCc3ccc(C)cc3)cc21	-4%	3%	?	?
O=C(c1ccc(F)cc1)C(CN1CCOCC1)c1ccccc1 (configuration not stated)	-2%	?	-29%	?
CN1CCOc2cc(S(=O)(=O)Nc3ccc(F)cc3)ccc21	-5%	0%	nt	-16%
c1ccc2c(Nc3ccc(N4CCOCC4)cc3)nc(N3CCOCC3)nc2c1	?	5%	?	9.2µM*
CCOc1ccc(S(=O)(=O)c2cc3cccc(OCC)c3oc2=O)cc1	-4%	4.5µM*	5%	nt
Cc1nn(C)c(Cl)c1S(=O)(=O)N1CCC(CO)(CCc2ccccc2)CC1	-10%	0%	21µM*	-24%
CCCC(=O)N1CCN(c2ccc(NC(=O)c3cc4ccccc4o3)cc2Cl)CC1	?	-4%	13µM*	2.3µM*
O=C(NNC(=O)c1ccc(Br)s1)c1cccc(Cl)c1	10%	3%	3%	?
CC(=O)Nc1ccc(CNc2ncnc3ccc(-c4c(C)noc4C)cc23)cc1	3%	?	?	?
CC1c2cc3c(cc2CCN1CC(=O)Nc1ccc(S(=O)(=O)N2CCCC2)cc1)OCCCO3 (configuration not stated)	9%	-1%	?	?
Cc1cccc2[nH]c3c(N4CCC5(CC4)OCCO5)ncnc3c12	nt	3%	?	16µM*
SMILES	A549 tox	Nrf2 activator	Nrf2 block	ELG1 repair inh
Cc1ccc(-c2csc(NC(=O)C3=NN(c4ccccc4)C(=O)CC3)n2)cc1	-1%	5%	?	13µM*
CN(C)S(=O)(=O)c1cccc(C(=O)NC2CCCc3ccccc32)c1 (configuration not stated)	-1%	3%	2%	-1%
CCOC(=O)c1ccc(NC(=O)CCCn2c(=O)c3cccn3c3ccccc32)cc1	-2%	-1%	4%	nt
COc1cc(CN(C)Cc2cc(=O)n3ccsc3n2)ccc1OC(F)F	-8%	2%	?	13µM*
CN(C)S(=O)(=O)c1ccc(Cl)c(C(=O)Nc2cccc([N+](=O)[O-])c2)c1	-1%	13%	9.2µM*	8.2µM*
COc1cccc(Cn2cc(C)cc(NC(=O)NCc3ccccc3)c2=O)c1	0%	3%	-14%	0%
S=C(NCC1CCCO1)N1CCN(c2nc(-c3ccccc3)cs2)CC1 (configuration not stated)	-11%	0%	13µM*	23µM*
COc1cccc(/C=N/n2c(C)nc3ccccc32)c1OC	nt	5%	?	?
COc1ccc(-c2ccc(C3C4C=CCC(C)C4C(=O)N3Cc3ccccc3)c(F)c2)cc1 (configuration not stated)	-8%	nt	?	nt
CN1CCN(C(=S)c2ccc(OCC(=O)Nc3cccc(C(F)(F)F)c3)cc2)CC1	-9%	3%	15µM*	18µM*
CCc1c(C)nc2ncnn2c1NCCc1ccccc1	-10%	0%	?	?
O=S(Cc1ccc(Br)cc1)Cc1nnc(SCc2c(F)cccc2Cl)n1-c1ccccc1 (configuration not stated)	?	3%	?	23µM*
C=CCN(c1ccc(F)cc1)S(=O)(=O)c1cc(C(=O)NC2CCC(O)CC2)ccc1Cl (configuration not stated)	8%	-1%	16µM*	5%
N#Cc1c(N)nc(SCc2ccccn2)c(C#N)c1-c1cccs1	0%	5%	nt	15µM*
COc1cccc(/C=N/NC(=O)c2c(C)nc3ccc(Br)cn23)c1O	-21%	-2%	?	2.1µM*
COc1ccc(Cn2nnnc2CN(Cc2cc3cccc(C)c3[nH]c2=O)C2CCCC2)cc1	-15%	4%	?	?
C=CCC[C@H](Cc1ccc(F)cc1)C(=O)OC[C@H](Cc1c[nH]c2ccccc12)NC(=O)[C@@H](CC=C)CC(=O)NCCO	-13%	-1%	?	21µM*
CN(C)c1ccc(C=C(c2nnnn2-c2ccccc2)c2nnnn2-c2ccccc2)cc1	-21%	0%	9%	12µM*
Cc1ccccc1NC(=O)Cn1nnc2sc3c(c2c1=O)CC(C)(C)OC3	-5%	0%	-15%	0%
COc1ccc(C(=O)NC(=S)Nc2ccc(CN3CCOCC3)cc2)cc1Br	-5%	3%	14%	23µM*
Cc1ccc(S(=O)(=O)c2c(C)nn(C(C)(C)C)c2OC(=O)C2CCCC2)cc1	-20%	0%	21µM*	-12%
O=C(Nc1cccnc1Cl)c1cc(-c2ccco2)on1	1%	10µM*	?	?
O=C(NCCc1ccccc1)c1ccc2c(c1)OCCCO2	-1%	-2%	2.1µM*	?
COC(=O)CSc1nnc(-c2sc3ccccc3c2Cl)o1	-16%	-2%	16µM*	8%
C=CC[C@H](CC(=O)N(CCO)Cc1ccccc1)C(=O)N[C@H](COC(=O)[C@@H](CC=C)Cc1ccc(F)cc1)Cc1c[nH]c2ccccc12	?	-5%	?	23µM*
